Holding throughout (experiment): DAPPL (digital affinity profiling via proximity ligation, sequencing); 10 mM Tris-HCl pH 7.5, 50 mM NaCl, 1 mM DTT, 4% glycerol, room temperature, 30 min; GST-TFs on glutathione beads, 16-mer random dsDNA library, 0.1% formaldehyde crosslink after washing; high values mean tight binding
Experiment [1] has as its target T1, FLI1 (Homo sapiens, UniProt Q01543 1-452).
T1 sequence: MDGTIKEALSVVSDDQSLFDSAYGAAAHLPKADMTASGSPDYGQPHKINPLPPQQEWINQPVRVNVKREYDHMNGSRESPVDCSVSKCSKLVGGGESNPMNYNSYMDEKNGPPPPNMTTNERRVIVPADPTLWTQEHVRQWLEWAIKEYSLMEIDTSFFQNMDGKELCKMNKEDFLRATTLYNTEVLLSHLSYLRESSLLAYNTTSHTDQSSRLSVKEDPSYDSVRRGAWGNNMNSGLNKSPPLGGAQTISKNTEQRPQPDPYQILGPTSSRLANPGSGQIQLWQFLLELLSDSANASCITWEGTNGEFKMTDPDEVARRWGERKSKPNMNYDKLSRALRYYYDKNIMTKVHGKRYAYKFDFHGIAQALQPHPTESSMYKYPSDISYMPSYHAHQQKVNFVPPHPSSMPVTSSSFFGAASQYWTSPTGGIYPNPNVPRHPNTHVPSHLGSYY
The settings on record: protein: recombinant; tags: N-terminal GST; dsDNA, one strand shown. In a few lines:
(§1)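 Binding signal is given per hexamer as its read frequency for a factor divided by its frequency in the tag-only sample. GST-fused human transcription factors were expressed in yeast, captured on glutathione beads, barcoded with DNA and pooled with that sample, then incubated with 200 nmole of a 16-mer random double-stranded DNA library in Tris/NaCl/DTT/glycerol buffer for 30 min at room temperature. The pools were then washed, crosslinked, proximity-ligated, amplified by PCR and sequenced on an Illumina NextSeq500.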

Experiment [2] has as its target T2, ELK1 (Homo sapiens, UniProt P19419 1-428).
T2 sequence: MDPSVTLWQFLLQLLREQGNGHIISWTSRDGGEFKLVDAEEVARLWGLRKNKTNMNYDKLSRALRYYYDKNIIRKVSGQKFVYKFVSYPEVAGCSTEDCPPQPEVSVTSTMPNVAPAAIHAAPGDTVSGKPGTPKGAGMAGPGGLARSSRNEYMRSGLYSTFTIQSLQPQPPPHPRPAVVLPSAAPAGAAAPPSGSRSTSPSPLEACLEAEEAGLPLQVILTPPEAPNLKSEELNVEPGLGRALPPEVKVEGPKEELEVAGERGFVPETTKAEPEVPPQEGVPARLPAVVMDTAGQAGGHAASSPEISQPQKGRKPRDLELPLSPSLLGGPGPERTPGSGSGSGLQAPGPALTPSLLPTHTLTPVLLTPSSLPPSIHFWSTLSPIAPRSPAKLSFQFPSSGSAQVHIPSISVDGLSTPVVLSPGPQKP
The settings on record: protein: recombinant; tags: N-terminal GST; dsDNA, one strand shown. In a few lines:
as §1

Experiment [3] has as its target T3, GABPA (Homo sapiens, UniProt Q06546 1-454).
T3 sequence: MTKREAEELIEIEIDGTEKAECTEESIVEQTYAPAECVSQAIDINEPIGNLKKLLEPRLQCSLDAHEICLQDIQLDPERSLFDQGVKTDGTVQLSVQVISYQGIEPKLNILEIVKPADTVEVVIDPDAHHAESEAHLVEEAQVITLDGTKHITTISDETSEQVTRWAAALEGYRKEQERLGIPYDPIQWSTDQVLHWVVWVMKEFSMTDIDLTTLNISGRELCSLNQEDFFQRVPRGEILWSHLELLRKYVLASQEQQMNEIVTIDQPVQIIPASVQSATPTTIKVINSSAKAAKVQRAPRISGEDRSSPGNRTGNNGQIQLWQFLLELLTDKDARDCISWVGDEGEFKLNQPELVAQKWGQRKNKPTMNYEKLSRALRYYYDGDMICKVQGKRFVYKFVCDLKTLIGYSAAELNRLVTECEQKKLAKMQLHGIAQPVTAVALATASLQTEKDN
The conditions noted are these: protein: recombinant; tags: N-terminal GST; dsDNA, one strand shown. In outline:
as §1

In experiment [4] the target is ELF1 (Homo sapiens, UniProt P32519 1-619). The settings on record: protein: recombinant; tags: N-terminal GST; dsDNA, one strand shown. In outline:
as §1

For experiment [5], the target named is SPI1 (Homo sapiens, UniProt P17947 1-270). The settings on record: protein: recombinant; tags: N-terminal GST; dsDNA, one strand shown. In outline:
as §1

Experiment [6] addresses SPIB (Homo sapiens, UniProt Q01892 1-262). The settings on record: protein: recombinant; tags: N-terminal GST; dsDNA, one strand shown. In outline:
as §1

Experiment [7] concerns the target T4, ELK3 (Homo sapiens, UniProt P41970 1-407).
T4 sequence: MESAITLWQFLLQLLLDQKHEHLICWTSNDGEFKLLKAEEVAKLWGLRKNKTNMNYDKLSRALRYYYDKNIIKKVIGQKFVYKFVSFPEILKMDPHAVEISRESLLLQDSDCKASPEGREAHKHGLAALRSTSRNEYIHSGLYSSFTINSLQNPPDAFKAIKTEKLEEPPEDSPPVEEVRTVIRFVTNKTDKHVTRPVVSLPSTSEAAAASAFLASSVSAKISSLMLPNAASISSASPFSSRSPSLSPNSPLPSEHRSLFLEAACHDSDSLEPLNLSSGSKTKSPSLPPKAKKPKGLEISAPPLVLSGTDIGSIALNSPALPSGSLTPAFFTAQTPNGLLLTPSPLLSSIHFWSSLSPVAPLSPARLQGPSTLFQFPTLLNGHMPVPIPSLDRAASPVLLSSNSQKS
The settings on record: protein: recombinant; tags: N-terminal GST; dsDNA, one strand shown. In outline:
as §1

Experiment [8] concerns the target T5, FEV (Homo sapiens, UniProt Q99581 1-238).
T5 sequence: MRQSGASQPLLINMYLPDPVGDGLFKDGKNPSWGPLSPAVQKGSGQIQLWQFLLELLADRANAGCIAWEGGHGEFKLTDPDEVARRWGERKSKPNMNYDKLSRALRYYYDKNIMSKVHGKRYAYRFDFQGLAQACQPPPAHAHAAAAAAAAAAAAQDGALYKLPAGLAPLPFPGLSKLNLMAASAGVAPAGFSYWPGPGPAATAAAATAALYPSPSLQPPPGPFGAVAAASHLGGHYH
The conditions noted are these: protein: recombinant; tags: N-terminal GST; dsDNA, one strand shown. In outline: as §1

Experiment [9] concerns the target ETV5 (Homo sapiens, UniProt P41161 1-510). The conditions noted are these: protein: recombinant; tags: N-terminal GST; dsDNA, one strand shown. In a few lines: as §1
For experiment [10], the target named is HSF1 (Homo sapiens, UniProt Q00613 1-529). The settings on record: protein: recombinant; tags: N-terminal GST; chain copies: 3; dsDNA, one strand shown. In outline: as §1
Sequence of HSF1 (Q00613 whole entry): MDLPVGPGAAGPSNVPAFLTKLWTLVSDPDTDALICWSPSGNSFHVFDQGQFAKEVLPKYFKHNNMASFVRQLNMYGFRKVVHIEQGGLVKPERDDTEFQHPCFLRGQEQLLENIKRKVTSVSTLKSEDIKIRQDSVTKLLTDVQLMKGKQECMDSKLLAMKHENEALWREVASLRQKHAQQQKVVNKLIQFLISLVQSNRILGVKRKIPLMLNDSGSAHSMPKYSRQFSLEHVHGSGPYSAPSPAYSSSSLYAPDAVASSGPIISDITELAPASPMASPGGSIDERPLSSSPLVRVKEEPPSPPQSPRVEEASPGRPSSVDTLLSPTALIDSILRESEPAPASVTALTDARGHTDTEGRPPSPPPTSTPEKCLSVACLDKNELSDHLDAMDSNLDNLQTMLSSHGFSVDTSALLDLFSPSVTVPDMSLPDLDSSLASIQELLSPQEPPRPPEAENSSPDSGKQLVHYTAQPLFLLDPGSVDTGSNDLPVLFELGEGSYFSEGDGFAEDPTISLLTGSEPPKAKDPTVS
Experiment [11] addresses T6, ELK4 (Homo sapiens, UniProt P28324-2 1-405).
T6 sequence: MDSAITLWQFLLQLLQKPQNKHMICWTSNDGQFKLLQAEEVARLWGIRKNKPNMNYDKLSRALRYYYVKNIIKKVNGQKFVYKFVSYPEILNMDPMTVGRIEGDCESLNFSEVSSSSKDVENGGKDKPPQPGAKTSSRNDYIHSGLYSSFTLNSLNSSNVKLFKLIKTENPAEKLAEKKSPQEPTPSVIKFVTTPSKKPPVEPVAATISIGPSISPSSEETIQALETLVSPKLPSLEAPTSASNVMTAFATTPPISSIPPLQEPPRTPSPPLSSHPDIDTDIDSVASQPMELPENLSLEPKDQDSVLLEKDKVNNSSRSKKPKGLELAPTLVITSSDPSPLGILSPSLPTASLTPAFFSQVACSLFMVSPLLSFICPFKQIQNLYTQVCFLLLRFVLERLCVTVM
The settings on record: protein: recombinant; tags: N-terminal GST; dsDNA, one strand shown. In a few lines:
as §1

Experiment [12] has as its target T7, ETV2 (Homo sapiens, UniProt O00321 1-342).
T7 sequence: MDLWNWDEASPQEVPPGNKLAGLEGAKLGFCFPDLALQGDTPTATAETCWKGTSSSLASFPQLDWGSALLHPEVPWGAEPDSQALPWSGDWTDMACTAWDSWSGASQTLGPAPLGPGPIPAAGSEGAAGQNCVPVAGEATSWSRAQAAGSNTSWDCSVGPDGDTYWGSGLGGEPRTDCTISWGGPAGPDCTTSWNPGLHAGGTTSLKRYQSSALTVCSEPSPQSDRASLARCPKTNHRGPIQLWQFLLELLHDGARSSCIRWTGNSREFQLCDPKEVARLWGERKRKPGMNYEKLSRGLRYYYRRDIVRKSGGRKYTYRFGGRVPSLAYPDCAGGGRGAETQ
The settings on record: protein: recombinant; tags: N-terminal GST; dsDNA, one strand shown. In a few lines:
as §1

For experiment [13], the target named is T8, ELF3 (Homo sapiens, UniProt P78545 1-371).
T8 sequence: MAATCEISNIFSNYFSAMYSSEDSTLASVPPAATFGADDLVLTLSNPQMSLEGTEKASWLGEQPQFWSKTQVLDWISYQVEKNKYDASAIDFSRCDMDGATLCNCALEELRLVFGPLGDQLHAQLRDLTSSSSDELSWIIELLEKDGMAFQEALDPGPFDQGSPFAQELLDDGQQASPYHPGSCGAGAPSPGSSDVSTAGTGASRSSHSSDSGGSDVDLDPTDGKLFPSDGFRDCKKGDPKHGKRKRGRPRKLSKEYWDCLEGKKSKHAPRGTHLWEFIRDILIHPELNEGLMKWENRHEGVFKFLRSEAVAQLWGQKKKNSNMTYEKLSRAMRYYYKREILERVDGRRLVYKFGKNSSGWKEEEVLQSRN
The settings on record: protein: recombinant; tags: N-terminal GST; dsDNA, one strand shown. In outline: as §1

In experiment [14] the target is CRX (Homo sapiens, UniProt O43186 1-299). The settings on record: protein: recombinant; tags: N-terminal GST; dsDNA, one strand shown. In a few lines:
as §1

Experiment [15] has as its target ETV1 (Homo sapiens, UniProt P50549 1-477). The conditions noted are these: protein: recombinant; tags: N-terminal GST; dsDNA, one strand shown. In outline:
as §1

Our source for the binding signal values is PMC7862700, “An all-to-all approach to the identification of sequence-specific readers for epigenetic DNA modifications on cytosine”.

Sequence of ETV5 (P41161 whole entry): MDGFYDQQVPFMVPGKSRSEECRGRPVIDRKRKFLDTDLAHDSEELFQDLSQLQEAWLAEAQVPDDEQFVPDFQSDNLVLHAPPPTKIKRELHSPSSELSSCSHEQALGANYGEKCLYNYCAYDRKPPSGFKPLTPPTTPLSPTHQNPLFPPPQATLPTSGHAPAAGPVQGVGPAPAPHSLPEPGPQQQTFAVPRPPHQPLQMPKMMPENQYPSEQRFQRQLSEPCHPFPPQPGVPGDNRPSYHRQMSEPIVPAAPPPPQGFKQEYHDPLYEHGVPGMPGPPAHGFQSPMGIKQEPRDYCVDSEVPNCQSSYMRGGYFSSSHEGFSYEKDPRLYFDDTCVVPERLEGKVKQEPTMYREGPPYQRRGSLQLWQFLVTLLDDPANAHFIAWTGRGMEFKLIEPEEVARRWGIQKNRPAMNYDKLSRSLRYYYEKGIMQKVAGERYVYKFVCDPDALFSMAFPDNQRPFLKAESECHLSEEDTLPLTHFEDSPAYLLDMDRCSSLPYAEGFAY
Sequence of ETV1 (P50549 whole entry): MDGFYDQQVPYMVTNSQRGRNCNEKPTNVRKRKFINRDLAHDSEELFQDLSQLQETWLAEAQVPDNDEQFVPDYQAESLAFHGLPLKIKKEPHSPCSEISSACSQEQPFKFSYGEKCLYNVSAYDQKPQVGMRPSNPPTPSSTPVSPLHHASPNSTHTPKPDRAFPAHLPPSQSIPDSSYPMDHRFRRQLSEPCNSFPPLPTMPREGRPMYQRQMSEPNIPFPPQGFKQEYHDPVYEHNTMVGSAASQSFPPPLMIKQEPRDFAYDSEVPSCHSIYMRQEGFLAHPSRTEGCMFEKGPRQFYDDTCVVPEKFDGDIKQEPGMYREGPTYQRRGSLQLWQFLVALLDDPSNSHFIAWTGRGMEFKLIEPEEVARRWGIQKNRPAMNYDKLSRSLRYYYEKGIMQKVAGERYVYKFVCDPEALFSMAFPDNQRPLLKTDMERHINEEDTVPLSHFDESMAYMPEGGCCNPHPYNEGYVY
Sequence of SPIB (Q01892 whole entry): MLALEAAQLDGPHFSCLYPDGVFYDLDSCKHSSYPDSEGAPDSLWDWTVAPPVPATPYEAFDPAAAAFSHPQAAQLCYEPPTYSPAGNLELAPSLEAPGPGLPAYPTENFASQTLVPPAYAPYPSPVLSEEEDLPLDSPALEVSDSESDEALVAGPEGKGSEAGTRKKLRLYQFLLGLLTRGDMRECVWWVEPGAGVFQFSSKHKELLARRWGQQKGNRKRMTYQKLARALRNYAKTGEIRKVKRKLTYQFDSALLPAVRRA
Sequence of CRX (O43186 whole entry): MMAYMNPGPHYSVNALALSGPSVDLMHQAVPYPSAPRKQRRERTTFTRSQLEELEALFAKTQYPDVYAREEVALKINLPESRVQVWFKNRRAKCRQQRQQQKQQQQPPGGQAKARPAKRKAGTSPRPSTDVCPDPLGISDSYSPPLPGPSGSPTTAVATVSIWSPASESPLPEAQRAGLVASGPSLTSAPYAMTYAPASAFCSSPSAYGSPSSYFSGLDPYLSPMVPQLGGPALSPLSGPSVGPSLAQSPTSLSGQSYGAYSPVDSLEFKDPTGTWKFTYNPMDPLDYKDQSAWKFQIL
Sequence of ELF1 (P32519 whole entry): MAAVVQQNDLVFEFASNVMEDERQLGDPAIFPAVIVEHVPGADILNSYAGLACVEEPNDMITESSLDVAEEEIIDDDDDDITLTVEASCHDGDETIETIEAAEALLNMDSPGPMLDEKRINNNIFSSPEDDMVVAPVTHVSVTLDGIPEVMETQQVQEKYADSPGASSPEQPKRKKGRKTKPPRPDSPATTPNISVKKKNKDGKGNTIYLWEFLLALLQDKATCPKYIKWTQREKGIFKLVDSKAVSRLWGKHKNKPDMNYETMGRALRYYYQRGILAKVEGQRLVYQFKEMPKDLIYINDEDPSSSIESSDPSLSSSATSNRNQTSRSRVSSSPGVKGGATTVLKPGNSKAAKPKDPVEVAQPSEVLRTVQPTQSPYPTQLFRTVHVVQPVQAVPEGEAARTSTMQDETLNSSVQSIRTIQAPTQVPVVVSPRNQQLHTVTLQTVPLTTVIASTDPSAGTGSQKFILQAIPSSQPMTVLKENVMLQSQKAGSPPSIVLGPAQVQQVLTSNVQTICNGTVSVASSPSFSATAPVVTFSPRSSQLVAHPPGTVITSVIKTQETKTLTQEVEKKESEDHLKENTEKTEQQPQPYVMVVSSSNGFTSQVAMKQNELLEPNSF

TAGTGC: the binding signal was 1.05 fold enrichment (6-mer frequency, TF over GST control) in experiment [1]; 1.02 fold enrichment (6-mer frequency, TF over GST control) in experiment [2]; 1.12 fold enrichment (6-mer frequency, TF over GST control) in experiment [3]; 1.1 fold enrichment (6-mer frequency, TF over GST control) in experiment [4]; 1.05 fold enrichment (6-mer frequency, TF over GST control) in [5]; 1.03 fold enrichment (6-mer frequency, TF over GST control) in experiment [6]. The binding signal in [7] was 1.07 fold enrichment (6-mer frequency, TF over GST control); in experiment [8] it was 1.02 fold enrichment (6-mer frequency, TF over GST control); in experiment [9], 1.08 fold enrichment (6-mer frequency, TF over GST control); in experiment [10] it was 1.02 fold enrichment (6-mer frequency, TF over GST control); in [11] it was 1.04 fold enrichment (6-mer frequency, TF over GST control); in experiment [12], 1.02 fold enrichment (6-mer frequency, TF over GST control). For the same sequence, the binding signal in experiment [13] is 1.03 fold enrichment (6-mer frequency, TF over GST control); in experiment [14], 1.16 fold enrichment (6-mer frequency, TF over GST control); in [15], 1.09 fold enrichment (6-mer frequency, TF over GST control).
